Measurements: PubChem BioAssay (EPA / NIEHS)
Inconclusive results are not listed. The source made the active and inactive calls. The calls were made as follows: active = hit-call score of the fitted dose curve at least 0.9, where 1 is the maximum; inconclusive = response in the unintended direction; inactive = score below 0.9.

read-out: HMG-CoA synthase (HMGCS2), HMGCS2 (gene 3158); assay: CLD_HMGCS2_48hr: CellzDirect (CLD) Gene Expression Assay for HMG-CoA synthase (HMGCS2) at 48 hours (AID 2283711)
Experimental: CLD_48hr is a cell-based, multiplexed-readout assay that uses hepatocyte, a human liver primary cell, with measurements taken at 48 hours after chemical dosing in a 96-well plate.CLD_HMGCS2_48hr is one of 16 assay component(s) measured or calculated from the CLD_48hr assay. It is designed to make measurements of mRNA induction, a form of inducible reporter, as detected with chemiluminescence signals by Quantitative Nuclease Protection Assay (qNPA) technology.Data from the assay component CLD_HMGCS2_48hr was analyzed at the endpoint, CLD_HMGCS2_48hr, in the positive analysis fitting direction relative to DMSO as the negative control and baseline of activity. Using a type of inducible reporter, gain-of-signal activity can be used to understand changes in the reporter gene as they relate to the gene HMGCS2. Furthermore, this assay endpoint can be referred to as a primary readout. To generalize the intended target to other relatable targets, this assay endpoint is annotated to the lyase intended target family, where subfamily is HMG-CoA synthase.
Human hepatocyte cultures were treated daily for two consecutive days with fresh dosing solutions containing appropriate concentrations of the 320 ToxCast chemicals (chemical identities were blinded to CellzDirect and other ToxCast collaborators), vehicle control (0.2% DMSO), and positive control inducers as summarized in Table 1. Due to the large number of treatment groups and chemicals examined, the ToxCast chemicals were divided into two groups (spanning two independent cultures of hepatocytes from separate donor preparations (Hu778: ToxCast plates 1 and 2; Hu776: ToxCast plates 3 and 4). Each preparation of human hepatocyte cultures was treated with respective vehicle control, medium only control, set of six positive controls/reference chemicals for the five hepatic receptor pathways, and a subset of eight of the ToxCast chemicals (indoxacarb, pyrithiobac-sodium, norflurazon, cyhalofop-butyl, methomyl, thiram, acetochlor, and propiconazole). These replicate data, coupled with internal replicates designed within the blinded ToxCast chemical library, provided additional data to evaluate interindividual differences between hepatocyte preparations and their potential impact on chemical profiles.Cell morphology and integrity were evaluated using phase-contrast microscopy as an indicator of hepatocyte cell health (Tyson & Green, 1987). Cultures for each treatment group (i.e., media, vehicle [0.2% DMSO], positive control inducers [multiple concentrations], and the ToxCast chemicals [multiple concentrations]) were observed and cell morphology was assessed relative to vehicle control cultures at each harvest time point (0, 6, 24, or 48 h). […] Images were evaluated at the conclusion of the study to assess changes in cell integrity and account for the effects of chemical exposure on uncharacteristic changes in concentration-dependent gene expression profiles. The results from these determinations of apparent cytotoxicity were annotated (yes/no) alongside the corresponding qNPA data for reference.At the conclusion of each treatment period, hepatocyte cultures (96-well) were washed with 1 volume of HBSS, lysed by addition of 25 ul ArrayPlate lysis buffer (HTG, Tucson, AZ), and 70 ul/well of Denaturation Oil, denatured by incubation at 95C for 10 min, and frozen at approximately -70C until analysis by nuclease protection assay (qNPA) (Roberts et al., 2007). For qNPA analysis, cell lysates were thawed at 50C for approximately 30 min, qNPA probes were added, and samples were incubated at 95C for 10 min to begin the detection process by denaturing the target RNA, dissociating the duplexes and secondary structure hybridization. At the conclusion of the hybridization period, S1 nuclease reagent was added to each sample to digest all nonprotected nucleotides at 50C for 60-90 min. […]

SMILES | outcome | AC50
Cc1cc(C)nc(NC(=O)NS(=O)(=O)c2ccccc2C(=O)OC2COC2)n1 | inactive | –
CNC(=O)/C=C(\C)OP(=O)(OC)OC | inactive | –
Oc1cc(Cl)ccc1Oc1ccc(Cl)cc1Cl | – | 0.0058 µM (active)
CC1(C)C(C=C(Cl)Cl)C1C(=O)OC(C#N)c1ccc(F)c(Oc2ccccc2)c1 (centres undefined) | inactive | –
CC1(c2ccc(Oc3ccccc3)cc2)OC(=O)N(Nc2ccccc2)C1=O (centres undefined) | inactive | –
Oc1ccc(Cl)cc1Cc1ccccc1 | inactive | –
O=S(=O)(O)C(F)(F)C(F)(F)C(F)(F)C(F)(F)C(F)(F)C(F)(F)C(F)(F)C(F)(F)F | inactive | –
O=C(NC(=O)c1c(F)cccc1F)Nc1ccc(OC(F)(F)C(F)OC(F)(F)F)c(Cl)c1 (centres undefined) | inactive | –
O=C(O)COc1ccc(Cl)cc1Cl | inactive | –
Clc1ccccc1-c1nnc(-c2ccccc2Cl)nn1 | inactive | –
CC(C)(C)C(O)C(Oc1ccc(Cl)cc1)n1cncn1 (centres undefined) | inactive | –
CNC(=O)CSP(=S)(OC)OC | inactive | –
O=C(O)C(F)(F)C(F)(F)C(F)(F)C(F)(F)C(F)(F)C(F)(F)C(F)(F)F | – | 35.5 µM (active)
O=C(O)CCCOc1ccc(Cl)cc1Cl | inactive | –
